Compound activity deposited in PubChem by NMMLSC.
RGS4-Gao reg – modulators of RGS4 binding to Galphao, primary screen, biochemical, multiplexed bead flow cytometry; binding response (% of control), % at 10 µM; actives lie on both sides; hit rate 0.33% among 220,000; Guanine nucleotide-binding protein G(o) subunit alpha (Homo sapiens), P09471; in the data active = binding response below about 49% or above about 150%; inactive = in between;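 also: fluorescent Galphao activated with aluminum fluoride binding bead-coupled RGS4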
Target sequence (P09471 whole entry, looked up): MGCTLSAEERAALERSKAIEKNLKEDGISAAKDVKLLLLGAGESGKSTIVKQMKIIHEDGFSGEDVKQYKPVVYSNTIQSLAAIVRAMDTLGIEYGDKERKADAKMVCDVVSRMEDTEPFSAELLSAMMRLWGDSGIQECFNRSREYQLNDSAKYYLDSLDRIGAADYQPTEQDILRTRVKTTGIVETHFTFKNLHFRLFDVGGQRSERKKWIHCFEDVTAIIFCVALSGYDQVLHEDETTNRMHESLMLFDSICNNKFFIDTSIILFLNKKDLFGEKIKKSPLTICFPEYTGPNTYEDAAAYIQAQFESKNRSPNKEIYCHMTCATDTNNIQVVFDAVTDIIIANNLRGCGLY
RGS8-Gao – RGS8-Galphao binding modulators, primary screen, biochemical, multiplexed bead flow cytometry; Guanine nucleotide-binding protein G(o) subunit alpha (Homo sapiens), P09471; AID 1423, 2008; hit rate 0.34% among 220,000; response (percent of control binding), % at 10 µM; actives lie on both sides; in the data active = response below about 60% or above about 140%; inactive = in between;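 also: Galphao activated as the GDP aluminium fluoride complex binding bead-coupled RGS8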
Avidin fluor – green autofluorescence of compounds with avidin beads – biophysical, 488/530 nm, flow cytometry, artefact control, profiling panel; compound fluorescence 488/530 nm; active compounds read high; fluorescence (KMESF) at 10 µM; hit rate 0.38% among 220,000; AID 1775, 2009; in the data active = fluorescence above about 47
RGS16-Gao – modulators of RGS16 binding to Galphao, primary screen, biochemical, human proteins, multiplexed bead flow cytometry. Regulator of G-protein signaling 16 (Homo sapiens) + Guanine nucleotide-binding protein …. bead-based flow cytometry RGS16-Galphao binding, fluorescence; actives lie on both sides. binding response (% of control), % at 10 µM. hit rate 0.38% among 220,000;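 also: Galphao activated by GDP with aluminum fluoride before binding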
Target sequence (O15492 whole entry, looked up): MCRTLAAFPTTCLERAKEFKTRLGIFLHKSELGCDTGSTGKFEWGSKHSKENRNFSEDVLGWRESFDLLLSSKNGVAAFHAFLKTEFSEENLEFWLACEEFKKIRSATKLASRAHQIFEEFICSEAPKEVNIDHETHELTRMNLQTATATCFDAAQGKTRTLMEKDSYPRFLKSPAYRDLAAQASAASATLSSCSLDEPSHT
Target sequence (P09471 whole entry, looked up): as the sequence (P09471 whole entry, looked up) above
GSH fluor – compound fluorescence on glutathione beads, profiling panel, artefact control, biophysical, 488/530 nm, flow cytometry | fluorescence (KMESF) at 10 µM | GSH beads flow cytometry, compound fluorescence 488/530 nm; active compounds read high | hit rate 0.25% among 190,000; in the data active = fluorescence above about 89;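 also: glutathione beads carrying GST-tagged Bcl family fusion proteins plus one bare bead set; values are compound well signal with DMSO vehicle wells as background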
RGS7-Gao reg – RGS7-Galphao binding modulators, primary screen, biochemical, multiplexed bead flow cytometry; Guanine nucleotide-binding protein G(o) subunit alpha (Homo sapiens), P09471; actives lie on both sides; binding response (% of control), % at 10 µM; hit rate 0.35% among 220,000; in the data active = binding response below about 49% or above about 150%; inconclusive = no clear call, values can overlap the other calls; inactive = in between;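 also: fluorescent Galphao held in activated GDP-AlF4 state binding bead-coupled RGS7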
RGS-Gao – modulators of RGS–Galpha-o binding, primary screen, biochemical, multiplexed beads, flow cytometry, RGS4/7/8/16/19 | shares compounds with RGS16-Gao | multiplexed bead flow cytometry | RGS4–Galpha-o binding response, % at 10 µM | hit rate 99% among 1,600 | AID 1504, 2009;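 also: fluorescently labeled Galpha-o bound to GDP with aluminium fluoride binding biotinylated RGS beads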
Biotin-avidin – disruption of biotin probe capture by avidin, counter-screen for RGS protein interaction modulators, biochemical, flow cytometry, bead-based; streptavidin beads, fluorescein-biotin binding; AID 1783, 2009; 1,700 tested, under 10 active; inhibition, % at 10 µM; shares compounds with RGS16-Gao;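 active = inhibition above 50%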;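 also: median green fluorescence of gated singlet beads compared with DMSO control wells; 0% = DMSO wells and 100% = complete loss of bead fluorescence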
RGS8-Gao confirm – RGS8-Galphao binding modulators, confirmation, biochemical, multiplexed bead flow cytometry, single concentration; binding response (% of control), % at 10 µM; hit rate 3% among 1,700; shares compounds with RGS16-Gao; bead-based flow cytometry RGS8-Galphao binding, fluorescence; actives lie on both sides; in the data active = binding response below about 72% or above about 130%; inactive = in between;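 also: Galphao activated as GDP AlF4 complex before binding bead RGS8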
RGS7-Gao single – RGS7-Galphao binding modulators, confirmation, biochemical, multiplexed bead flow cytometry, single concentration; shares compounds with RGS16-Gao; bead-based flow cytometry RGS7-Galphao binding; actives lie on both sides; response (percent of control binding), % at 10 µM; hit rate 7.8% among 1,700; AID 1837, 2009; in the data active = response below about 75% or above about 130%; inactive = in between;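 also: fluorescent Galphao activated with GDP and aluminum fluoride binding bead-coupled RGS7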
RGS16-Gao conf – modulators of RGS16-Galphao protein binding, confirmation, biochemical, single concentration, multiplexed bead flow cytometry; shares compounds with RGS16-Gao; bead-based flow cytometry; actives lie on both sides; response (% of control binding), % at 10 µM; hit rate 4% among 1,700; AID 1838, 2009; in the data active = response below about 74% or above about 130%; inactive = in between;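 also: Galphao activated as the GDP aluminium fluoride complex binding bead-coupled RGS16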
RGS4-Gao single – modulators of RGS4-Galphao protein binding, confirmation, biochemical, single concentration, multiplexed bead flow cytometry; shares compounds with RGS16-Gao; actives lie on both sides; binding response (% of control), % at 10 µM; hit rate 4% among 1,700; AID 1840, 2009; in the data active = binding response below about 74% or above about 130%; inactive = in between
RGS19-Gao conf – regulators of RGS19-Galphao binding, confirmation, biochemical, single point, multiplexed bead flow cytometry; shares compounds with RGS16-Gao; bead-based flow cytometry RGS19-Galphao binding; actives lie on both sides; response (percent of control binding), % at 10 µM; hit rate 5% among 1,700; AID 1841, 2009; in the data active = response below about 50% or above about 160%; inactive = in between;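 also: 100% = no compound control and 0% = blank background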
The depositor's hits bear a star; ? = inconclusive; . = not tested or not shown; [ ] = remark or other dose. Only some compounds are listed: those with a hit (about 1.2% of all), similar ones and a draw of the others. Unless noted, no rule for the calls is given here.

SMILES	RGS4-Gao reg	RGS8-Gao	Avidin fluor	RGS16-Gao	GSH fluor	RGS7-Gao reg	others
COc1ccc(C=C2C(=O)N(C)C(=O)N(C)C2=O)cc1COc1ccc(NC(C)=O)cc1	95.2	90.2	5	100.8	.	?	Biotin-avidin=-0.4;RGS8-Gao confirm=89.3;RGS7-Gao single=88.6;RGS16-Gao conf=96.6;RGS4-Gao single=91.7;RGS19-Gao conf=76.9
O=c1c2ccccc2nc(-c2ccco2)n1-c1cccnc1	104.1	104.1	8	103.2	273*	100.2
O=C(CN1CC=C(c2ccccc2)CC1)Nc1cc(Cl)ccc1Cl	104.5	100.2	11	101.0	4	103.6
COP(=O)(NC(=O)C(Cl)(Cl)Cl)OC	115.6	107.4	81*	106.6	.	?
CC(C)n1cc(C(=O)N(CC(=O)NC2CCCC2)Cc2ccccc2)cn1	107.2	104.3	68*	106.4	22	126.9
CC1CN(c2cc([N+](=O)[O-])ccc2Cl)CC(C)N1 (centres undefined)	101.9	98.4	10	100.1	29	100.9
N/C(=N\N=C\c1ccc(O)cc1O)N[N+](=O)[O-]	84.3	77.1	12	-23.1*	14	88.3	RGS-Gao=84.3*;Biotin-avidin=0.2;RGS8-Gao confirm=96.5;RGS7-Gao single=96.1;RGS16-Gao conf=97.9;RGS4-Gao single=100.4;RGS19-Gao conf=89.5
COc1ccc(C=C2C(=O)N(C)C(=O)N(C)C2=O)cc1CSc1ccccn1	96.5	95.0	15	101.7	23	95.2
O=c1[nH]c(=S)n(Cc2ccc(F)cc2)c(O)c1C=NCC1CCCO1 (centres undefined)	100.4	105.6	16	107.2	35	99.0
O=c1[nH]c(=S)n(Cc2ccc(F)cc2)c(O)c1/C=N/N1CCCCC1	108.3	99.8	487*	60.5	35	112.3
Cn1c(O)c(/C=N/N2CCOCC2)c(=O)n(C)c1=S	93.5	95.8	5	92.0	.	?
CN1CCN(c2ccc([N+](=O)[O-])cc2Cl)CC1	78.2	55.4*	2	97.4	19	48.9*	RGS-Gao=78.2*;Biotin-avidin=-0.5;RGS8-Gao confirm=104.5;RGS7-Gao single=103.0;RGS16-Gao conf=102.2;RGS4-Gao single=100.0;RGS19-Gao conf=111.4
O=c1c2ccccc2nc(-c2ccco2)n1-c1ccccn1	105.8	101.6	7	104.8	261*	101.2
CCC(=NCCN1CCCCC1)c1c(O)n(C)c(=O)n(C)c1=O	106.6	102.8	15	114.6	33	104.0
Cc1ccc(S(=O)(=O)N2CCCCC2)cc1NC(=O)CN1CC=C(c2ccccc2)CC1	117.7	142.0*[activator]	14	331.8	18	121.6	RGS-Gao=117.7*;Biotin-avidin=0.4;RGS8-Gao confirm=110.5;RGS7-Gao single=114.2;RGS16-Gao conf=109.8;RGS4-Gao single=112.3;RGS19-Gao conf=106.9
CC(Cc1ccccc1)[n+]1cc(/N=C(\N)[O-])on1 (centres undefined)	111.6	103.7	10	99.6	15	109.1
CCn1c(O)c(/C=N/N2CCOCC2)c(=O)n(CC)c1=S	93.0	75.2	7	14.1*	37	87.6	RGS-Gao=93.0*
CC(=O)Nc1cc(C(=O)N2CCC3(CC2)OCCO3)ccc1Sc1ccc(F)cc1	100.7	99.1	7	98.6	9	?
CCC1(CC)C(=O)N(C)C(=O)NC1=NC	195.9*[activator]	108.0	95*	204.1*[activator]	.	?	Biotin-avidin=-0.2;RGS8-Gao confirm=97.7;RGS7-Gao single=98.2;RGS16-Gao conf=101.9;RGS4-Gao single=98.7;RGS19-Gao conf=88.9
Cc1ccn2nc(S(=O)(=O)Nc3c(F)cccc3F)nc2n1	100.0	103.2	2	107.7	6	98.4
Cc1nc2ccccc2c(=O)n1-c1cccnc1	106.5	102.4	8	102.2	49	101.0
O=C(Cc1ccccc1)OCn1nnc2ccccc2c1=O	102.4	88.5	4	49.6	126*	101.7
CCN(CC)CCN/N=C(\C)c1c(O)[nH]c(=O)[nH]c1=O	92.8	98.7	9	96.0	.	?
CC1CN(c2ccc([N+](=O)[O-])cc2Cl)CCN1 (centres undefined)	10.6*	9.2*	.	1.8*	15	7.2*	Biotin-avidin=-1.6;RGS8-Gao confirm=97.7;RGS7-Gao single=90.5;RGS16-Gao conf=92.0;RGS4-Gao single=95.2;RGS19-Gao conf=80.2
Cc1c(C(c2ccc(Cl)cc2Cl)c2c(O)c3ccccc3oc2=O)c(=O)n(-c2ccccc2)n1C (centres undefined)	96.8	97.1	10	99.3	23	84.2
CC(Cc1ccccc1)[n+]1cc(/N=C(\[O-])Nc2ccccc2)on1 (centres undefined)	102.5	102.5	57*	102.8	26	110.2
CN1CCN(c2cc([N+](=O)[O-])ccc2Cl)CC1	103.3	103.2	10	100.1	14	100.8
O=c1[nH]c(=O)n(Cc2ccco2)c(O)c1C=NCCN1CCNCC1	97.5	101.5	6	97.2	.	?
CCC(=NCCOc1ccc(Cl)cc1)c1c(O)n(C)c(=O)n(C)c1=O	144.1	83.8	59*	174.7	31	131.9
COc1ccccc1/C=N/N=C(/N)N[N+](=O)[O-]	113.2	100.9	16	110.3	11	112.0
